Screening data deposited in PubChem BioAssay by The Scripps Research Institute Molecular Screening Center.
A selection: hits, their analogues and other compounds. The true share with any hit is near 3.5%.
TEAD-YAP inh: TEAD-YAP interaction inhibition; HEK-TIYL cells, TEAD-Gal4/YAP UAS-luciferase luminescence; inhibition, % at 9.12 µM; 1.4% of 640,000 active; AID 1259422; in the data active = inhibition above about 32%
GPR151 ag: human GPR151 activation; Q8TDV0; PathHunter beta-arrestin GPR151 cells, luminescence; activation, % at 11.2 µM; 1% of 650,000 active; AID 1508602; in the data active = activation above about 4.9%
MITF primary: inhibitors of human MITF. 0.91% of 650,000 active. inhibition, % at 2.6 µM. AID 1259374. AlphaScreen MITF homodimerization, bead proximity signal. O75030; in the data active = inhibition above about 50%
FBW7 activator: human FBW7 E3 ligase activation, primary screen; AlphaScreen FBW7–phospho-cyclin E peptide binding, activator screen; normalized activity (activation), % at 26.1 µM; 0.13% of 650,000 active; in the data active = normalized activity above about 1.9%;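 note: purified mutant Fbw7 with reduced substrate affinity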
Target sequence (Q969H0 whole entry, looked up): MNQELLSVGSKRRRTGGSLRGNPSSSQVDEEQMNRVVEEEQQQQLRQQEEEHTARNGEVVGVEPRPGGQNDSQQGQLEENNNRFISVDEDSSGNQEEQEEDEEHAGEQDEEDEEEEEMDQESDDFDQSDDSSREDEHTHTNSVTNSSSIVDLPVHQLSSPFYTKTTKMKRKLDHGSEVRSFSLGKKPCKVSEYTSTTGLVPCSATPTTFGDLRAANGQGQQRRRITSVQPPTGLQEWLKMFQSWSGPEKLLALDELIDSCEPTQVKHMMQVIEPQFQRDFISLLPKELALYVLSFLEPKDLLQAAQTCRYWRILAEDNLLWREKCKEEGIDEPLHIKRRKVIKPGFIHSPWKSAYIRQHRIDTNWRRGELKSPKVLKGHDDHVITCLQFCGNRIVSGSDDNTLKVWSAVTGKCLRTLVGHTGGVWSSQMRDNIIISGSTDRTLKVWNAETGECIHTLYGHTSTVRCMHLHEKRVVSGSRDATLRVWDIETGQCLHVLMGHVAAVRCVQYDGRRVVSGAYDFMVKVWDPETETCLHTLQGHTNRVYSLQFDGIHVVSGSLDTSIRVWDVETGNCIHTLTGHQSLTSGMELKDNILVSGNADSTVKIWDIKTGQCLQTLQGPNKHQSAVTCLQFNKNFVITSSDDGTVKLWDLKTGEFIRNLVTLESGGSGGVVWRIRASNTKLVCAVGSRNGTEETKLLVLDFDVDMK
GPR151 confirm: human GPR151 activation, confirmation screen | shares compounds with GPR151 ag | GPR151 PathHunter beta-arrestin cells, luminescence, 90 min; % of EA-reagent control over plate median | activation, % at 11.2 µM | 6,700 tested, under 10 active | AID 1508609;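 active = mean percent activation across replicates above the confirmation screen cutoff of 4.91%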
GPR119 ag: GPR119 activation, counter-screen for GPR151 activators | activation, % at 11.2 µM | GPR119 PathHunter beta-arrestin cells, luminescence, 90 min; 0 = compound-well median, 100 = enzyme-acceptor control | 0.3% of 6,700 active | shares compounds with GPR151 ag;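 active = mean percent activation in the counterscreen above 29.09%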;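 note: counterscreen on off-target GPR119 to flag nonselective hits from the GPR151 activator screen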
Each line names hits and unclear results; the compound was inactive in the other large screens (follow-up assays come after a bar, where shown).

O=C(NCCC1=CCCCC1)c1cccnc1SCc1ccccc1F	GPR151 ag 5.4 | GPR151 confirm inactive | GPR119 ag inactive
O=C1C=C(NCc2ccc(Cl)cc2)CC(c2ccco2)C1 (configuration not stated)	none
COC(=O)c1ccc(NC(=O)Cn2cnc3c(cnn3-c3cccc(C)c3C)c2=O)cc1	GPR151 ag 8.8 | GPR151 confirm inactive | GPR119 ag inactive
COc1ccc(NC(=O)C2(NC(=O)Cn3nnnc3N)CCCCC2)cc1	none
COCCn1c(=NC(=O)CN2C(=O)CCC2=O)sc2cc(Br)ccc21	none
O=C(/C=C\Nc1ccc2c(c1)OCO2)c1cccc2ccccc12	none
O=C(COc1ccc(Br)cc1)N(c1ccccc1)C1C=CS(=O)(=O)C1 (configuration not stated)	GPR151 ag 6.3 | GPR151 confirm inactive | GPR119 ag inactive
O=C(Nc1cc(Cl)ccc1C(=O)O)c1ccc2c(c1)C(=O)N(Cc1cccnc1)C2=O	none
Brc1ccc(-n2cc(-c3ccccc3)c3c(NCCC(c4ccccc4)c4ccccc4)ncnc32)cc1	none
CN1CCc2c1nc1ccccc1c2NC(=O)C12CC3CC(CC(C3)C1)C2	none
COC(=O)c1cc(NC(=O)c2ccc(F)cc2)c(=O)n2c(=O)c3c(C)c(C)sc3[nH]c12	GPR151 ag 5.4 | GPR151 confirm inactive | GPR119 ag inactive
COC(=O)c1ccccc1OCCOc1ccccc1C(=O)OC	GPR151 ag 5.6 | GPR151 confirm inactive | GPR119 ag inactive
COc1ccc(-c2nc(NCCO)c3ncn(C(C)C)c3n2)cc1	none
COc1cc2c(c(OC)c1)C(c1cc(OC)c(OC)cc1Br)CC(=O)N2 (configuration not stated)	GPR151 ag 5.1 | GPR151 confirm inactive | GPR119 ag inactive
CCOC(=O)C1C(=O)CC(C)(O)C(C(=O)OCC)C1c1cccnc1 (configuration not stated)	GPR151 ag 5.0 | GPR151 confirm inactive | GPR119 ag inactive
CCOC(=O)CNC(=O)C1=C(C(=O)O)CCCC1	none
COc1cc(CN2CCC(O)CC2)cc(Br)c1O	none
COC(=O)c1c(NC(=O)COc2ccc([N+](=O)[O-])cc2)sc2c1CCC2	none
COc1ccc(CN2CCC(O)CC2)c(OC)c1	none
COc1cc(C=O)ccc1Oc1nc2ccccc2n2cnnc12	GPR151 ag 5.8 | GPR151 confirm inactive | GPR119 ag inactive
CCC(C)NC(=O)CCNS(=O)(=O)c1ccc2nc(-c3ccccc3)[nH]c2c1 (configuration not stated)	GPR151 ag 7.0 | GPR151 confirm inactive | GPR119 ag inactive
CC(C)N(CCNc1nc(NCc2cccnc2)nc2nc[nH]c12)C(C)C	GPR151 ag 6.2 | GPR151 confirm inactive | GPR119 ag inactive
Cc1ccc(N(CC(=O)Nc2ccccc2C(C)C)S(C)(=O)=O)cc1	GPR151 ag 6.5 | GPR151 confirm inactive | GPR119 ag inactive
O=C1c2ccccc2C(=O)N1OS(=O)(=O)c1ccc(Cl)cc1	GPR151 ag 17 | GPR151 confirm inactive | GPR119 ag inactive
CN(Cc1ccccc1)C(=O)COC(=O)/C=C/c1ccco1	none
CCCCNc1c(N2CCCC(C(=O)OCC)C2)c(=O)c1=O (configuration not stated)	GPR151 ag 5.1 | GPR151 confirm inactive | GPR119 ag inactive
CCCCCC1CCc2nc(/C=C/c3ccccc3)ccc2C1 (configuration not stated)	GPR151 ag 6.0 | GPR151 confirm inactive | GPR119 ag inactive
CC(C)(C)c1ncn(-c2ccc(Nc3nccc(-c4cc(N5CCOCC5)nc(N5CCOCC5)c4)n3)cc2)n1	none
COc1ccc(CN2CCOCC2)c(OC)c1	none
CC(=O)Nc1ccc(N=c2cc(-c3ccc4c(c3)OCO4)oc3ccccc23)cc1	none
COC1CCN(c2nc3nonc3nc2NCc2cccs2)CC1	GPR151 ag 8.8 | GPR151 confirm inactive | GPR119 ag inactive
CC12CNCC(C)(CN(Cc3ccccc3)C1)C2=O	none
CSc1ccc(NC(=O)C2CC23CCN(Cc2coc4ccc(C)cc4c2=O)CC3)cc1 (configuration not stated)	none
O=C1C(=O)N(CCN2CCOCC2)C(c2ccccc2)/C1=C(\O)c1ccc(F)cc1 (configuration not stated)	none
C/C(=N\NC(=O)CCc1ccccc1)c1ccc(Br)cc1	GPR151 ag 5.9 | GPR151 confirm inactive | GPR119 ag inactive
COc1ccc(NC(=O)Cn2cnc3sc4c(c3c2=O)CCCC4)cc1Cl	none
COc1ccc(CN2CCN(Cc3ccc(F)c(F)c3)C(CCO)C2)cc1 (configuration not stated)	none
O=C(Oc1ccc2c(-c3cc4ccccc4oc3=O)cc(=O)oc2c1)C1CC1	GPR151 ag 9.2 | GPR151 confirm inactive | GPR119 ag inactive
CCCn1c(-c2nc(OC)cc(OC)n2)n[nH]c1=S	GPR151 ag 7.0 | GPR151 confirm inactive | GPR119 ag inactive
CCCN(CCC)CCNS(=O)(=O)c1ccc2c(c1)oc(=O)n2C	GPR151 ag 7.6 | GPR151 confirm inactive | GPR119 ag inactive
COc1cc(C(=O)OCC2CC(c3ccccc3)=NO2)cc(OC)c1OC (configuration not stated)	GPR151 ag 5.4 | GPR151 confirm inactive | GPR119 ag inactive
COc1ccccc1NC(=O)CSc1nc2ccsc2c(=O)n1Cc1ccccc1	GPR151 ag 6.0 | GPR151 confirm inactive | GPR119 ag inactive
O=C(c1ccncc1)N1CCC(Oc2ccc(Cl)cn2)CC1	none
Cc1nc(SCC(O)CCl)c([N+](=O)[O-])[nH]1 (configuration not stated)	GPR151 ag 8.5 | GPR151 confirm inactive | GPR119 ag inactive
O=C(OCc1ccc([N+](=O)[O-])cc1)C1COc2ccccc2O1 (configuration not stated)	none
N#CCOc1ccc2c(=O)c(Oc3ccccc3Cl)coc2c1	GPR151 ag 5.6 | GPR151 confirm inactive | GPR119 ag inactive
CCCn1nnnc1SCC(=O)NNC(=O)c1ccco1	none
Cc1cc(C)c(C=Nc2ccccc2C(N)=O)c(C)c1	none
Cc1ccc(C)c(NC(=O)CN2CCC(c3nc4ccccc4[nH]3)CC2)c1	GPR151 ag 6.0 | GPR151 confirm inactive | GPR119 ag inactive
CCN(CC)S(=O)(=O)c1ccc(C(=O)OCC(=O)c2ccc(F)cc2)cc1	none
COc1cc(/C=C2\SC(NC(C)=O)=NC2=O)ccc1OCc1ccc([N+](=O)[O-])cc1	none
CCc1ccc(NC(=O)C(=O)NCC(C)O)cc1 (configuration not stated)	none
